Gli-Sufu antag: blocks Gli-Sufu signaling in a luciferase reporter | inhibition, % at 5 µM | AID 588413 | actives 0.74% (n = 340,000) | Sufu-KO-LIGHT fibroblasts, Gli luciferase reporter luminescence;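 active = inhibition above about 55%, limit read from the data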;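 note: 0% = DMSO-treated cells and 100% = wells with medium but no cells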
Jurkat NFkB inh: inhibitors of the PMA/ionomycin-induced NF-kB reporter in Jurkat cells; PMA/ionomycin-induced NF-kB luciferase reporter, luminescence; inhibition, % at 4 µM; actives 0.53% (n = 330,000); in the data active = inhibition above about 50%
697 NFkB inh: lowers PMA/ionomycin-induced NF-kB signal in 697 B cells. 697 B-cell NF-kB luciferase reporter, 16 h. inhibition, % at 4 µM. actives 0.33% (n = 330,000). AID 435022; in the data active = inhibition above about 35%
Mdm2 MdmX PPI: inhibitors of human Mdm2/MdmX interaction; SaOS-2 split-luciferase Mdm2/MdmX complementation, luminescence; O15151+Q00987; inhibition, % at 8 µM; actives 3% (n = 330,000);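 active = inhibition of at least 50% at 8 µM in the primary screen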
Target sequence (O15151 whole entry, looked up): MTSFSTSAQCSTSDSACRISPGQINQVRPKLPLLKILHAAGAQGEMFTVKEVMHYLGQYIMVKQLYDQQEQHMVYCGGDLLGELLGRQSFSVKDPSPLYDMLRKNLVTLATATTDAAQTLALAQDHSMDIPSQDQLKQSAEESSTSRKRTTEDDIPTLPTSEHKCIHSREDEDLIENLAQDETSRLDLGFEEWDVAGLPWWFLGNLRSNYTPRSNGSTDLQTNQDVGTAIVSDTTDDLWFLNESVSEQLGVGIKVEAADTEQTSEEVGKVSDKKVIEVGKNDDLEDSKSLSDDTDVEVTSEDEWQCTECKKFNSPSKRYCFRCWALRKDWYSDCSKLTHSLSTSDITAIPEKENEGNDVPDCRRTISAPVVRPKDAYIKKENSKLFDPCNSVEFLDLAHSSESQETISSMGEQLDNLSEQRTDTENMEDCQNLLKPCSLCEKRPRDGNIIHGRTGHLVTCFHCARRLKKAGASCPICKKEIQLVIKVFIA
Target sequence (Q00987 whole entry, looked up): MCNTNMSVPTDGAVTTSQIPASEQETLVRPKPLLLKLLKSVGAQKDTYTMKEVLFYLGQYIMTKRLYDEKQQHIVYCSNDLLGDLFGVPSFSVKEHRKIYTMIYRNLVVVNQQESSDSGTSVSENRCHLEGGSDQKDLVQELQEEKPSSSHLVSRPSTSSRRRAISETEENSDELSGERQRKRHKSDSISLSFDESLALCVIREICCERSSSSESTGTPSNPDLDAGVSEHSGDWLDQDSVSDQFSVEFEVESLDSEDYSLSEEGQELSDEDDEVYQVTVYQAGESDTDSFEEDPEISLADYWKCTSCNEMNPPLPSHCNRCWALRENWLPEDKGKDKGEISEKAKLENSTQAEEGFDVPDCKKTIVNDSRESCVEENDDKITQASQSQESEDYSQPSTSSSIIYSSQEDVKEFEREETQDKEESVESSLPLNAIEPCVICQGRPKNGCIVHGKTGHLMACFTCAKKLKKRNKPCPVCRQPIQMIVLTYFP
aSyn UTR inh: MLPCN primary screen, SNCA 5' untranslated region; inhibition, % (tested at 7.5 µM); actives 0.82% (n = 300,000); alpha-synuclein 5'UTR reporter, inhibitor activity; in the data active = inhibition above about 60%;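 note: H4 neuroglioblastoma cells stably carrying SNCA 5'UTR luciferase fusion; 0% = DMSO wells and 100% = positive control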
KLF5 inhibitor: suppresses KLF5 promoter-driven expression; AID 1700; inhibition, % at 5 µM; DLD-1 KLF5 promoter-luciferase reporter, luminescence; actives 0.23% (n = 290,000);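 active = inhibition above a per-plate limit of that plate's mean compound inhibition plus 3 SD, cut at about 60% in these data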;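 note: 0% = DMSO wells and 100% = LY294002 at 200 µM; higher means less KLF5 promoter-driven luciferase light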
Gli antag conf: Gli-SUFU antagonism confirmation, single concentration. actives 40% (n = 2,500). inhibition, % at 5 µM. Sufu-KO-LIGHT cells, Gli luciferase reporter, luminescence. shares compounds with Gli-Sufu antag;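 active = mean inhibition at 5 µM reaching about 45%, limit read from the data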;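 note: plate controls were DMSO-treated cells for no effect and wells lacking cells for full effect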
SufuKO cytotox: counter-screen for Gli-SUFU antagonists: cytotoxicity | shares compounds with Gli-Sufu antag | Sufu-KO-LIGHT cells cytotoxicity, ATP luminescence | cytotoxicity, % at 5 µM | actives 32% (n = 2,500) | AID 651994;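 active = mean cytotoxicity at 5 µM above about 25%, limit read from the data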;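 note: cells exposed to compound overnight for roughly 16 to 18 hours; plate controls were DMSO wells with cells for no effect and medium without cells for full effect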
Wnt3a counter: Wnt3a reporter inhibition counter-screen | actives 20% (n = 2,500) | shares compounds with Gli-Sufu antag | inhibition, % at 6.25 µM | Wnt-LIGHT cells, Wnt3a-driven luciferase reporter, luminescence;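 active = mean inhibition above about 25%, limit read from the data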
* marks the source's active call; other numbers are inactive results; nt = no result shown. An excerpt weighted towards active compounds, which were near 4.1% of everything screened.

SMILES	Gli-Sufu antag	Jurkat NFkB inh	697 NFkB inh	Mdm2 MdmX PPI	aSyn UTR inh	KLF5 inhibitor	Gli antag conf	SufuKO cytotox	Wnt3a counter
CCCOC(=O)C[N+](C)(C)CCOC1CC2CCC1(C)C2(C)C (centres undefined)	42.3	-7.0	-15.3	-11.6	-4.3	24.5	nt	nt	nt
CCOCCCNC(=O)c1cc2sc(Cl)cc2n1CC	59.3*	-15.0	-13.4	11.4	11.0	-4.1	20.5	12.1	-47.5
CCc1ccc2c(c1)CCCN2C(=O)c1ccccc1C(=O)O	50.8	1.7	-2.4	2.8	-20.3	-22.9	26.6	1.4	-59.6
CCCn1c(-c2ccccc2)cc(SC)c(C#N)c1=O	4.8	-0.7	12.2	-21.7	5.9	-21.7	nt	nt	nt
O=c1[nH]nc(-c2n[nH]c(=O)o2)o1	8.3	nt	nt	nt	nt	nt	nt	nt	nt
CC1CN(c2ccc([N+](=O)[O-])c(NCCOc3ccccc3)c2)CC(C)N1 (centres undefined)	22.1	-4.3	-15.6	25.0	-20.8	-34.9	nt	nt	nt
Cc1cc(NC(=O)CSc2nc3c([nH]c4ccccc43)c(=O)n2-c2ccccc2F)no1	58.4*	6.4	-18.0	32.7	13.4	-0.4	55.9*	23.2	18.8
O=C(Cc1ccc(Cl)cc1)N1CCN(c2ccccc2)CC1	52.5	-0.2	-30.5	-47.4	-19.2	-38.3	23.3	13.0	-40.2
COc1ccc(-c2nn(Cc3ccccc3)cc2C(=O)N2CCN(c3ccccn3)CC2)cc1OC	0.2	0.3	3.0	23.2	nt	nt	nt	nt	nt
CN1CCN(C(=S)NC(=O)c2ccc(C(C)(C)C)cc2)CC1	59.8*	19.7	-21.6	-9.8	-21.1	12.3	17.3	11.3	-62.9
CSC1=NCCN1C(=O)Cc1ccc(-c2ccccc2)cc1	62.4*	5.4	-10.4	0.6	-38.9	-79.2	23.4	13.3	-93.9
S=C(NCCc1ccccc1)Nc1cccc2cnccc12	51.2	48.1	33.3	14.1	-28.7	4.5	58.3*	17.9	33.5*
CC(=O)/C=C1\N(C)c2ccc(C)cc2C1(C)C	61.2*	14.6	4.2	38.9	4.3	-9.5	60.9*	29.1*	30.3*
CC1CCN(CC(=O)NCc2ccccc2)CC1	-2.4	-6.6	-1.1	-7.8	-7.3	-0.4	nt	nt	nt
O=Nc1c(O)n(Cc2ccc(Cl)cc2Cl)c2ccccc12	0.3	6.9	-11.9	35.5	0.3	-28.2	nt	nt	nt
CCOC(=O)c1nc(Nc2ccc(N3CCC(C)CC3)cc2)c2ccccc2n1	4.6	-8.3	-22.0	7.4	-15.1	-15.1	nt	nt	nt
O=C(O)c1ccc(Cn2cc(/C=C\[N+](=O)[O-])c3ccccc32)o1	3.7	8.9	-0.4	15.7	6.9	4.0	nt	nt	nt
CC(C(=O)NCCS(=O)(=O)c1ccc(Cl)cc1)S(=O)(=O)c1ccc(Cl)cc1 (centres undefined)	71.8*	-22.0	-15.6	1.0	13.6	-32.0	18.2	5.8	5.2
COc1ccc(Cc2ccccc2C(=O)O)cc1	7.6	nt	nt	nt	nt	nt	nt	nt	nt
O=C(Nc1cccc(Br)c1)c1cc2ccccc2o1	-62.5	-110.1	-72.2	-165.8	-184.3	-54.8	nt	nt	nt
O=C(Cc1ccccc1)Nc1ccc(C(=O)NCC2COc3ccccc3O2)cc1 (centres undefined)	-7.1	4.2	13.3	-13.6	-4.2	-18.9	nt	nt	nt
CSc1ccc(S(=O)(=O)N2CCC(C(=O)Nc3cccnc3)CC2)cc1	75.8*	30.2	3.2	13.2	22.7	-1.3	16.2	11.4	7.5
O=[N+]([O-])c1cc(Cl)c(Cl)c(Cl)c1Cl	19.6	3.7	8.0	-2.1	nt	nt	nt	nt	nt
CCCCCC(=O)Nc1sc(C)c(C)c1C#N	66.1*	-5.0	-19.0	-14.8	-53.5	-24.8	12.0	1.8	-37.2
CCC(C)OC(=O)C[N+](C)(C)CCOC1CC2CCC1(C)C2(C)C (centres undefined)	72.8*	-0.5	-8.9	21.0	-6.4	6.3	70.8*	35.7*	9.4
SMILES	Gli-Sufu antag	Jurkat NFkB inh	697 NFkB inh	Mdm2 MdmX PPI	aSyn UTR inh	KLF5 inhibitor	Gli antag conf	SufuKO cytotox	Wnt3a counter
COc1ccc(S(=O)(=O)N2CCCC2CNC(=O)C(=O)Nc2ccc(C)cc2)cc1 (centres undefined)	-11.5	7.7	8.5	27.6	14.3	nt	nt	nt	nt
COCC(C)N1CCC(n2nccc2NC(=O)CCCc2ccccc2)CC1 (centres undefined)	-2.8	-2.0	-3.2	-10.3	4.9	-32.6	nt	nt	nt
O=C(NCCOC(=O)c1ccc(C(=O)OCCNC(=O)c2ccccc2)o1)c1ccccc1	54.1	-14.2	-3.4	5.9	14.5	5.4	13.2	4.9	4.2
S=C(Nc1ccccc1)N1CCC(Cc2ccccc2)CC1	53.3	19.7	-6.4	7.3	-10.1	9.0	66.1*	26.9*	22.5
O=C(/C=C/c1ccc(S(=O)(=O)N2CCOCC2)cc1)NCc1ccccc1F	52.1	2.7	-34.0	-15.9	nt	nt	33.4	8.9	-5.2
CC(C)C[C@H]1CN=C(N(C)C)N1CCCCc1ccccc1	60.5*	22.9	-35.6	47.0	nt	nt	62.0*	24.4	23.3
Cn1nc(CC(=O)NCc2ccc(C(F)(F)F)cc2)c2ccccc2c1=O	55.1*	29.7	-27.9	33.6	-9.8	-46.0	52.4*	25.1*	16.6
Cc1c(F)cccc1NS(=O)(=O)c1ccc2c(c1)n(C)c(=O)c(=O)n2C	52.7	-1.5	11.0	15.7	3.5	-16.6	6.8	9.5	-21.5
NS(=O)(=O)c1ccc(CCNCc2cc(Cl)ccc2OCc2ccccc2)cc1	55.6*	14.7	-27.5	29.1	-2.6	-15.1	23.5	-5.7	-16.6
O=C(NCc1ccco1)C(c1ccncc1)N(C(=O)Cn1nnc2ccccc21)c1ccccc1F (centres undefined)	-13.2	-1.7	-7.2	6.4	11.5	-22.2	nt	nt	nt
COc1cc2c(c(OC)c1OC)-c1ccc(SC)c(=O)cc1C(NC(=O)c1ccccc1)CC2 (centres undefined)	63.2*	nt	nt	nt	nt	nt	66.2*	50.9*	45.5*
O=C(Nc1ccc(NC(=O)c2ccco2)cc1)c1ccco1	-35.0	-30.2	-13.8	-17.1	-109.3	-100.7	nt	nt	nt
Cc1csc(NC(=O)c2cncc(Br)c2)n1	-4.8	-71.6	-101.4	-87.0	-46.1	-152.1	nt	nt	nt
CC(OC(=O)Cc1c[nH]c2ccccc12)C(=O)Nc1ccccc1F (centres undefined)	4.5	1.9	13.1	15.5	1.9	nt	nt	nt	nt
COc1ccc(CNC(=O)CSc2ncn[nH]2)cc1	87.4*	-18.1	9.6	-12.0	-15.0	-48.2	27.1	3.5	-0.7
O=C(Nc1ccnn1C1CCN(Cc2cccc(F)c2F)CC1)C1CCCC1	15.5	3.9	-5.6	25.5	8.1	-21.9	nt	nt	nt
Cc1onc(-c2ccccc2Cl)c1C(=O)Nc1ccccc1O	-3.5	-8.8	-1.6	18.8	0.3	9.9	nt	nt	nt

Source: PubChem BioAssay
